Screening results deposited in PubChem BioAssay by National Center for Advancing Translational Sciences (NCATS).
HP1b chromo inh: HP1-beta chromodomain-methylated histone interaction inhibition | AlphaScreen HP1-beta / biotin-H3K9me3 peptide binding | Potency, µM (titrated, usually from 114 µM), actives largely listed as inhibitors | 390,000 tested, 0.56% active | AID 540317; also: nearly all actives have a fitted effect of over 70% in size
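HP1-beta protein (50 nM final) preincubated 30 min at room temperature with biotinylated H3(1-18)K9me3 peptide (50 nM) in PBS pH 7.4, 0.01% Tween-20, then compound added for 30 min. AlphaScreen streptavidin donor/nickel chelate acceptor beads (10 ug/mL final), 30 min dark, luminescence read.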
Sfp PPTase inh: inhibitors of Bacillus subtilis Sfp phosphopantetheinyl transferase. Q9F4F7. Biochemical Sfp PPTase activity, qHTS. Potency, µM, hits mostly inhibitors. 310,000 tested, 3.5% active. AID 1490;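 also: the enzyme is Sfp with the accession as filed and its product quenches rhodamine fluorescence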
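Fluorescence-quenching assay: 15 nM Sfp-PPTase preincubated 15 min at room temperature with compound, then 5 uM rhodamine-CoA and 12.5 uM BHQ-2-labelled YbbR peptide added. Fluorescence (ex 525/em 598 nm) read at start and after 30 min; difference gives rate.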
BAZ2B block: blocks human BAZ2B; Q9UIF8; Potency, µM (doses to about 114 µM), hits mostly inhibitors; AlphaScreen BAZ2B-H3K14Ac peptide displacement; 360,000 tested, 4.4% active; also: nearly all actives have a fitted effect of over 60% in size
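Compounds, titrated to a top concentration of 110 uM, were incubated 30 min at room temperature with preformed BAZ2B/acetyl-K14 H3 peptide complex (50 nM each). Proximity signal was measured by AlphaScreen after 20 min with beads.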
JMJD2A Tudor inh: inhibitors of human JMJD2A Tudor domain | O75164 | AlphaScreen JMJD2A-Tudor / H3K4me3 peptide binding | Potency, µM (top dose mostly 114 µM), most hits filed as inhibitors | 390,000 tested, 4.4% active; also: nearly all actives have a fitted effect of over 50% in size
PLK1 PBD block: blocks phosphopeptide binding to human PLK1 polo-box domain. P53350. Plk1 PBD binding of FITC phosphopeptide, fluorescence polarization. Potency, µM, actives largely listed as inhibitors. 360,000 tested, 2.8% active. AID 720504; also: series mostly up to about 57 µM; nearly all actives have a fitted effect of over 65% in size
G9a inh: blocks human histone lysine methyltransferase G9a | 350,000 tested, 8.8% active | Potency, µM (titrated, usually from 102 µM), actives largely listed as inhibitors | AID 504332 | G9a H3K9 monomethylation, AlphaScreen, 2 h | Q96KQ7; also: nearly all actives have a fitted effect of over 75% in size
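Chemiluminescent proximity detection of H3K9 monomethylation, read after 10 min bead incubation in the dark. Reaction: 20 nM G9a, 500 nM biotin-H3K9 peptide, 20 uM SAM cofactor, 2 h, room temperature, following 15 min enzyme-compound preincubation.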
Large screens that a line does not name were inactive. An excerpt weighted towards active compounds, which were near 12% of everything screened. Calls follow the shape of the dose curve; as a rule, active = well fitted curve in the direction sought with a large enough effect; inconclusive = small, poorly fitted or top-dose-only effect, or another doubt; inactive = no such curve, though single readings can be large; an effect the other way counts as inactive or inconclusive.

COc1ccc(-c2cc(C)no2)cc1S(=O)(=O)NCc1cccs1	none (no result: Sfp PPTase inh, PLK1 PBD block)
CCCCNc1nc(C)nc2c1nc(-c1ccccc1)n2CCN1CCCCC1	none (no result: HP1b chromo inh, BAZ2B block, JMJD2A Tudor inh, PLK1 PBD block, G9a inh)
Cc1sc2nc(CSC(C)C(=O)N3CCOCC3)[nH]c(=O)c2c1C (stereo unspecified)	none (no result: G9a inh)
Nc1nnc(-c2ccc(Cl)c(Cl)c2)s1	G9a inh 45µM
CCC(CC)C(=O)Nc1cccc(-c2nc3ncccn3c2C)c1	none (no result: Sfp PPTase inh, PLK1 PBD block)
COc1ccc(CNc2nc(=S)[nH]c3cc(OC)c(OC)cc23)cc1	BAZ2B block inconclusive, JMJD2A Tudor inh inconclusive, G9a inh 10µM
CC(C)(C)OC(=O)N1CCC(NC(=O)c2nc[nH]c2C(=O)N2CCN(c3ccccc3)CC2)CC1	none (no result: Sfp PPTase inh, BAZ2B block, G9a inh)
N=C1/C(=C/c2ccc(OCc3ccccc3F)cc2)C(=O)N=C2SC(CC(=O)N3CCOCC3)=NN12	JMJD2A Tudor inh inconclusive, PLK1 PBD block 38µM
COc1ccccc1N1CCN(C(=O)C(C)CS(=O)(=O)c2ccc3c(c2)NC(=O)CS3)CC1 (stereo unspecified)	BAZ2B block 56µM, G9a inh inconclusive
CC(=C\c1ccccc1)/C=C1/SC(=S)N(CCC(=O)Nc2ccccn2)C1=O	BAZ2B block inconclusive, G9a inh 40µM (no result: HP1b chromo inh, JMJD2A Tudor inh, PLK1 PBD block)
Cc1nn(C)c(C)c1S(=O)(=O)N1CCC(CO)(CC2CCCCO2)CC1 (stereo unspecified)	none (no result: G9a inh)
Cc1ccc(OCCCCn2nnc3sc4c(c3c2=O)CCC(C)C4)cc1 (stereo unspecified)	BAZ2B block inconclusive, G9a inh inconclusive (no result: Sfp PPTase inh, PLK1 PBD block)
COc1ccc(CNC(=O)COC(=O)c2ccc(OCc3c(C)noc3C)cc2)cc1OC	HP1b chromo inh inconclusive, JMJD2A Tudor inh inconclusive, PLK1 PBD block 30µM
Cc1csc(NC(=O)CSc2nc3ccccc3c3c2CCCC3)n1	G9a inh 28µM
COc1ccc(OCC(=O)NCC2(N3CCN(C)CC3)CCCCC2)cc1	none (no result: Sfp PPTase inh, PLK1 PBD block)
CCOC(=O)Cc1nn2c(=O)cc(C)nc2s1	BAZ2B block 79.4µM
COCC(=O)N/N=C/c1c(C)[nH]n(-c2ccccc2)c1=O	JMJD2A Tudor inh 79µM
NC(=O)C1CCN(C2=C(NS(=O)(=O)c3ccc(Br)cc3)C(=O)c3ccccc3C2=O)CC1	HP1b chromo inh inconclusive, BAZ2B block 40µM, JMJD2A Tudor inh 79µM (no result: G9a inh)
O=C(COc1ccccc1)Nc1nnc(S(=O)(=O)N2CCCC2)s1	BAZ2B block inconclusive, JMJD2A Tudor inh inconclusive, G9a inh 8.9µM
Cn1c(NN)nc2sc3c(c2c1=O)CC(C)(C)OC3	Sfp PPTase inh inconclusive, JMJD2A Tudor inh inconclusive
COc1cc(CNc2ccc3[nH]c(=O)[nH]c3c2)cc(Cl)c1OCc1ccccc1F	none (no result: Sfp PPTase inh, PLK1 PBD block)
Cc1cc(C(=O)NP(=O)(N2CCOCC2)N2CCOCC2)c(C)n1-c1ccc(N(C)C)cc1	BAZ2B block inconclusive, JMJD2A Tudor inh inconclusive, G9a inh 22.4µM
Cn1c(=O)c2nc(NCc3ccccc3)sc2n(C)c1=O	none (no result: Sfp PPTase inh, BAZ2B block, G9a inh)
CCN(CC)CCCOC(=O)C1(c2ccccc2)CCCC1	none
CC(=O)Oc1c(Sc2ccccc2[N+](=O)[O-])c(C)nn1C(C)(C)C	BAZ2B block inconclusive, JMJD2A Tudor inh inconclusive, G9a inh 44.7µM
O=C(O)c1ccccc1Nc1cc(Cl)c2nonc2c1[N+](=O)[O-]	Sfp PPTase inh inconclusive, PLK1 PBD block 7.5µM, G9a inh 45µM
Cc1csc(NC(=O)CSc2ncnc3ccccc23)n1	none
CC(C)c1ccc(Nc2c([N+](=O)[O-])c(=O)n(C)c3ccccc23)cc1	BAZ2B block inconclusive, JMJD2A Tudor inh inconclusive, G9a inh inconclusive
Nc1ccccc1SCc1csc(-c2ccc(Cl)cc2)n1	Sfp PPTase inh 14.1µM, PLK1 PBD block 9.47µM, G9a inh 35.5µM
Cc1cc(C)c2c(-n3cccc3)c(C(=O)NNS(=O)(=O)c3ccc(Br)cc3)sc2n1	BAZ2B block inconclusive, JMJD2A Tudor inh 56µM, PLK1 PBD block inconclusive, G9a inh inconclusive
O=C(Cc1ccc(Cl)cc1)NNC(=S)NC(=O)c1cccs1	G9a inh 35µM
Cc1c(NC(=O)c2ccc3c(c2)OCO3)c(=O)n(-c2ccccc2)n1C	none
